The subject of assay [1] is CRL-7250. As to the kind of experiment: Cytotoxic Profiling of Annotated Libraries Using Quantitative High-Throughput Screening (AID 1296008). Also: potency is read from the fitted curve at half-maximal effect. As to max response: % is scaled to controls: 0 for no effect and ±100 for the full control effect. The note with it: Five cell lines viability, CellTiter-Glo ATP luminescence, 48-72 h; max response: active compounds read low. The method, boiled down: (§1)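 Compounds were pin-transferred onto cells and incubated 48 or 72 hr at 37 degree Celsius, 95% humidity. CellTiter-Glo was added, plates sat 10 min at room temperature, then ATP-coupled luminescence was imaged as the viability read-out.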

The test system of another assay is HEK293. The assay is described as above. The note with it: Five cell lines viability, CellTiter-Glo ATP luminescence, 48-72 h; max response: active compounds read low. The method, boiled down: as §1
Assay [2] relates to HaCat. Described as above. The note with it: Five cell lines viability, CellTiter-Glo ATP luminescence, 48-72 h; max response: active compounds read low. The method, boiled down: as §1
In general terms: ATP-based viability assays read luminescence as a measure of living cells.

A further assay deals with KB-3-1. The description is as above. The note with it: Five cell lines viability, CellTiter-Glo ATP luminescence, 48-72 h; max response: active compounds read low. The method, boiled down:
as §1

Assay [3] deals with NIH3T3. The description is as above. As to conditions: Five cell lines viability, CellTiter-Glo ATP luminescence, 48-72 h; max response: active compounds read low. The method, boiled down:
as §1

Assay [4] has as its system HACAT. Nature of the assay: qHTS assay to identify novel small-molecules to repurpose for Merkel cell carcinoma treatment (AID 1296009). Also: potency is read from the fitted curve at half-maximal effect. The note with it: MCC and control cell lines, CellTiter-Glo viability, 72 h; at 44.8 µM (top of the series) unless noted. The method, boiled down:
(§2)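 Cells exposed to NPC (8-point) and MIPE (11-point) compound dilutions for 72 hr at 37 degree celsius; viability read by CellTiter-Glo luminescence, normalized to no-cell and DMSO in-plate controls.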

For a further assay, the system named is MCC-13. The description is as above. The note with it: MCC and control cell lines, CellTiter-Glo viability, 72 h; series mostly up to 46 µM. The essentials: as §2
A further assay deals with MCC-26. The assay is described as above. The note with it: MCC and control cell lines, CellTiter-Glo viability, 72 h; series mostly up to 46 µM. The method, boiled down:
as §2

The test system of a further assay is MKL-1. The description is as above. As to conditions: MCC and control cell lines, CellTiter-Glo viability, 72 h; series mostly up to 46 µM. The essentials: as §2
For a further assay, the system named is MKL-2. The description is as above. The note with it: MCC and control cell lines, CellTiter-Glo viability, 72 h; series mostly up to 46 µM. The method, boiled down: as §2
The next assay deals with UISO. The description is as above. The note with it: MCC and control cell lines, CellTiter-Glo viability, 72 h; series mostly up to 46 µM. The essentials: as §2
For another assay, the system named is WaGa. The assay is described as above. The note with it: MCC and control cell lines, CellTiter-Glo viability, 72 h; series mostly up to 46 µM. The method, boiled down:
as §2

A further assay has as its system SC27B. As to the kind of experiment: qHTS profiling for inhibitors of Plasmodium falciparum proliferation (AID 504749).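 Also: 0% = DMSO vehicle and full inhibition = artemisinin control.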 The note with it: P. falciparum in erythrocytes, SYBR Green DNA, 72 h; series mostly up to 28.7 µM. The method, boiled down: (§3)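 P. falciparum-infected erythrocytes (0.3% parasitemia, 2.5% hematocrit final) were exposed to compounds for 72 h at 37 C in 5% CO2, then lysed with SYBR Green buffer overnight at room temperature; parasite DNA fluorescence was normalized to artemisinin and DMSO controls.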
In general terms: In qHTS, concentration-response curves come from the screen itself.

A further assay deals with TAB109. The description is as above. The note with it: P. falciparum in erythrocytes, SYBR Green DNA, 72 h; series mostly up to 28.7 µM. The essentials:
as §3

The subject of a further assay is TAB113. The description is as above. As to conditions: P. falciparum in erythrocytes, SYBR Green DNA, 72 h; series mostly up to 28.7 µM. The essentials:
as §3

The test system of another assay is TAB165. The description is as above. As to conditions: P. falciparum in erythrocytes, SYBR Green DNA, 72 h; series mostly up to 28.7 µM. The method, boiled down:
as §3

A further assay has as its system W2. The description is as above. As to conditions: P. falciparum in erythrocytes, SYBR Green DNA, 72 h; series mostly up to 28.7 µM. The essentials: as §3
The test system of the next assay is HEK293T. Nature of the assay: qHTS assay to identify novel small-molecules to repurpose for Merkel cell carcinoma treatment (AID 1296009). Also: potency is read from the fitted curve at half-maximal effect. As to conditions: MCC and control cell lines, CellTiter-Glo viability, 72 h; at 44.8 µM (top of the series). The method, boiled down: as §2
Assay [5] concerns NIH3T3. The assay is described as above. As to conditions: MCC and control cell lines, CellTiter-Glo viability, 72 h; at 44.8 µM (top of the series) unless noted. The essentials:
as §2

The subject of assay [6] is CRL-7250. The assay is described as above. The note with it: MCC and control cell lines, CellTiter-Glo viability, 72 h; at 44.8 µM (top of the series) unless noted. The method, boiled down:
as §2

Where “and” joins values, the source holds several entries; their conditions need not be identical. Equal entries are not always repeated. Records with an inconclusive call do not appear. Unmarked numbers belong to inactive results. Calls of active or inactive are those of the source. Calls follow the shape of the dose curve; as a rule, active = well fitted inhibition curve with a large enough effect; inconclusive = small, poorly fitted or top-dose-only effect; inactive = flat fitted curve, though single readings scatter.
Also: nearly all actives have a fitted effect of over 60% in size.

As for `C=CCN1CC[C@]23CCCC[C@H]2[C@H]1Cc1ccc(O)cc13`, the max response with CRL-7250 [1] is 1.58%; in the assay with HEK293, -6.38%; with KB-3-1 it was 20.9%; in the assay with NIH3T3 [3] it was -4.67%. For the same compound, the compound was classed as inactive in the assay on HaCat [2] and in the assay with HACAT [4]. Besides, the Potency entry with MCC-13, in the assay with MCC-26, in the assay on MKL-1, in the assay with MKL-2, in the assay with UISO and with WaGa was “inactive” each time.
For the compound `O=C(O)c1nn(Cc2ccc(Cl)cc2Cl)c2ccccc12`, the Potency entry with SC27B, with TAB109, with TAB113, in the assay on TAB165, in the assay on W2 and with MCC-13 was “inactive” in each case. For the same compound, the Potency result with MCC-26, with MKL-1, with MKL-2, in the assay with UISO and in the assay on WaGa was “inactive” each time. Also, the max response was -5.04% and -7.58% with CRL-7250 [1]; -10.4% in the assay with HEK293; -0.99% in the assay with HaCat [2]; 4.9% and -9.13% with KB-3-1; -6.41% in the assay with NIH3T3 [3]. Besides, the result with HEK293, in the assay on HaCat [2], with NIH3T3 [3], in the assay with HACAT [4], in the assay on HEK293T and in the assay with NIH3T3 [5] was inactive.
Turning to `CCOC(=O)c1cncn1C(C)c1ccccc1` (stereo not given), the max response is 3.39% with CRL-7250 [1]; -5.29% in the assay on HaCat [2]; 0.49% and 0.484% in the assay on KB-3-1; 1.83% and -0.636% in the assay with NIH3T3 [3]. Moreover, the result with CRL-7250 [1], in the assay with HaCat [2], in the assay with CRL-7250 [6], in the assay with HACAT [4] and in the assay with HEK293T was inactive. Besides, the Potency result in the assay with MCC-13, in the assay with MCC-26, in the assay with MKL-1, with MKL-2, with UISO and with WaGa was “inactive” in each case.
Take `CC1N=C(N)OC1c1ccccc1` (stereo not given): the max response in the assay on CRL-7250 [1] was -30.4%; in the assay with HEK293 it was -15.4%; in the assay with KB-3-1 it was -3.1%; in the assay with NIH3T3 [3] it was -2.85%. The compound was called inactive in the assay with HaCat [2]. For the same compound, the outcome with HACAT [4] was “inactive [at 92 µM]”. Further, the Potency entry in the assay with MCC-13, in the assay with MCC-26, in the assay with MKL-1, with MKL-2 and with UISO was “inactive” throughout.
`C[C@@H]1C[C@@H]([C@H](O)CC2CC(=O)NC(=O)C2)C(=O)[C@@H](C)C1`: the Potency is 1.33 µM (active) and 833 nM (active) in the assay on CRL-7250 [1]; 469 nM (active) in the assay on HEK293; 2350 nM (active) with HaCat [2]; 3.66 µM (active) and 1.48 µM (active) in the assay on KB-3-1; 473 nM (active) and 235 nM (active) with NIH3T3 [3]; 944 nM (active) and 4.69 µM (active) in the assay with MCC-13. Moreover, the Potency in the assay on MKL-1 was 1660 nM (active); in the assay with MKL-2 it was 2090 nM (active); with UISO, 1.06 µM (active) and 1.18 µM (active); with WaGa it was 5900 nM (active).
`CC[C@]1(O)CC[C@H]2[C@@H]3CCC4=CCCC[C@@H]4[C@H]3CC[C@@]21C`: the Potency result in the assay on TAB109, with MCC-26, with MKL-1, in the assay on MKL-2 and with WaGa was “inactive” throughout. Besides, the figures for the max response in the assay on CRL-7250 [1] and in the assay on HEK293 were -110% and -119%, respectively.
With `O=C(O)CCCCCCNC1c2ccccc2CCc2ccccc21`, the max response is -2% in the assay with CRL-7250 [1]; 2.21% in the assay with HEK293; 0.465% in the assay on HaCat [2]; 7.47% in the assay on KB-3-1; 1.62% with NIH3T3 [3]. Also, the Potency result with MCC-13, in the assay on MCC-26, in the assay with MKL-1, with MKL-2 and in the assay with WaGa was “inactive” each time.
For `C[C@@H]1O[C@@H](O[C@@H]2C=C3CC[C@@H]4[C@H](CC[C@]5(C)[C@@H](c6ccc(=O)oc6)CC[C@]45O)[C@@]3(C)CC2)[C@H](O)[C@H](O)[C@H]1O`, the Potency with CRL-7250 [1] was 13.3 nM (active); in the assay on HEK293, 33.5 nM (active); with HaCat [2], 42.2 nM (active); with MCC-13, 3.3 nM (active); with MKL-1, 9.4 nM (active); in the assay on MKL-2 it was 8.4 nM (active). The Potency in the assay with UISO was 3.8 nM (active); in the assay on WaGa, 2.7 nM (active).

For the origin of these results see PubChem BioAssay (NCATS).
